# PubChem BioAssay (NCATS)
# “And” between values parts separate entries of the source, which are not always exact repeats. Identical values can stand only once. Results filed as inconclusive are left out. A call without a number means that no potency is given here. The source made the active and inactive calls. Unless noted, calls come from the whole dose curve; as a rule, active = well fitted curve in the direction sought with a large enough effect; inconclusive = small, poorly fitted or top-dose-only effect, or another doubt; inactive = no such curve, though single readings can be large; an effect the other way counts as inactive or inconclusive.
# Experiments:
# [1] = biological target: Voltage-gated inwardly rectifying potassium channel KCNH2 (Homo sapiens) (UniProt Q12809); assay: qHTS Assay for Small Molecule Inhibitors of the Human hERG Channel Activity (AID 588834);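 note: lower thallium flux fluorescence means stronger hERG block; nearly all actives have a fitted effect of over 50% in size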; note: potency is the fitted concentration of half-maximal effect
# Procedure, shortened: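 Measured: FluxOR fluorescence after thallium stimulation in U2OS cells transduced with hERG by baculovirus. Compounds pre-incubated around 10 min; medium Opti-MEM with 2% FCS. AC50 from Hill equation.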
# [2] = biological target: Luciferin 4-monooxygenase (Photinus pyralis) (UniProt P08659); assay: Biochemical firefly luciferase enzyme assay for NPC (AID 624030); note: nearly all actives have a fitted effect of over 70% in size; note: potency is the fitted concentration of half-maximal effect
# Procedure, shortened: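 Purified P. pyralis luciferase at 10 nM in 50 mM Tris Acetate (final), luminescence read within 5 minutes of enzyme addition to compounds. Activity normalised to PTC124 versus DMSO; concentration-response curves classed by r2, magnitude and activity.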
# [3] = S16 Schwann cell viability assay (CellTiter-Glo assay) (AID 624031); note: nearly all actives have a fitted effect of over 70% in size; note: potency is the fitted concentration of half-maximal effect
# Procedure, shortened: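 Native S16 rat Schwann cells in DMEM/10% FBS without phenol red were incubated overnight, then exposed to compounds for 24 h at 37 °C/5% CO2. Viability was read as ATP luminescence (CellTiter-Glo), normalized to no-cell wells and DMSO (0%).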
# [4] = S16 Schwann cell PMP22 intronic element firefly luciferase assay (AID 624032); note: nearly all actives have a fitted effect of over 30% in size; note: potency is the fitted concentration of half-maximal effect
# Procedure, shortened: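 Rat S16 Schwann cells stably carrying firefly luciferase driven by a PMP22 intronic element, in 10% FBS, treated 24 h at 37 C. ONE-Glo luminescence normalized to PTC124 control and DMSO (0%); curves classed by r2, magnitude and activity.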
# [5] = S16 Schwann cell PMP22 intronic element beta-lactamase assay (AID 624044; calls by dose curve; note: nearly all actives have a fitted effect of over 15% in size; note: potency is the fitted concentration of half-maximal effect)
# Procedure, shortened: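 Rat S16 Schwann cells with beta-Lac driven by a PMP22 intronic element, compound-treated 24 h at 37 °C. LiveBLAzer FRET B/G read: 460 nm normalized to potassium clavulanate vs DMSO; 535 nm FRET as viability; concentration-effect curves classified.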
# [6] = qHTS of Trypanosoma Brucei Inhibitors: LOPAC Validation (AID 624147)
# Procedure, shortened: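 TbPYK + substrate in 50 mM TEA pH 7.2, 100 mM KCl, 10 mM MgCl2, 0.05% BSA, 0.01% Tween-20; cpd pinned; ADP 130 uM final; 45 min RT; Kinase-Glo Plus 10 min; luminescence endpoint.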
# Voltage-gated inwardly rectifying potassium channel KCNH2 (Homo sapiens), sequence (Q12809 whole entry, looked up): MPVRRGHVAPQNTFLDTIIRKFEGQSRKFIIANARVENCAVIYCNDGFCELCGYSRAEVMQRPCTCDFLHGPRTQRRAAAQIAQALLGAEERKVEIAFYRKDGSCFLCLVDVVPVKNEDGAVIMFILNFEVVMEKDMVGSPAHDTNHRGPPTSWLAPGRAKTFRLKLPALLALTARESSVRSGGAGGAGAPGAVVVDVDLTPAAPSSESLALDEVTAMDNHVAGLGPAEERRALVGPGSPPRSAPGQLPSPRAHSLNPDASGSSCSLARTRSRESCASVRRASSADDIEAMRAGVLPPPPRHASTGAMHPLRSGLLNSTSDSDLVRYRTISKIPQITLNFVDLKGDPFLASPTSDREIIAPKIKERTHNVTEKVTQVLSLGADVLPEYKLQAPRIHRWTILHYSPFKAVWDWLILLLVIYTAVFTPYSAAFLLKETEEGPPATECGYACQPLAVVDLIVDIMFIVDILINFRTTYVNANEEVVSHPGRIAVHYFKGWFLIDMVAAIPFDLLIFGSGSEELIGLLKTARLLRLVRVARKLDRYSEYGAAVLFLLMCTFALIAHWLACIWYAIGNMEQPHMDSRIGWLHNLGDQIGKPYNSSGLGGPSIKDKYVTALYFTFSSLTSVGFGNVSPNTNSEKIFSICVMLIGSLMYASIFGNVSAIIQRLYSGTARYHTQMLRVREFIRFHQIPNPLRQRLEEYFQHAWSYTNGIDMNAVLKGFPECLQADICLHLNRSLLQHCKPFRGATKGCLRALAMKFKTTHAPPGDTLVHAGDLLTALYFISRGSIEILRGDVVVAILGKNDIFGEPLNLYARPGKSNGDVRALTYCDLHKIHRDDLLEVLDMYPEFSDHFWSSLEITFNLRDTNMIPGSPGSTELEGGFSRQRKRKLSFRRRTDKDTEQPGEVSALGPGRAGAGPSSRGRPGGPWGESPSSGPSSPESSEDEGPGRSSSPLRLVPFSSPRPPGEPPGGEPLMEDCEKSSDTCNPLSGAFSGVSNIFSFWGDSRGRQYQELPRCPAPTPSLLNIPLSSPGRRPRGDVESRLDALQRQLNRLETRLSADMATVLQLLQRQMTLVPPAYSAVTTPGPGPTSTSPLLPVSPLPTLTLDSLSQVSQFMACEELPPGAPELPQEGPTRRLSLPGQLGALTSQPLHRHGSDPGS
# Luciferin 4-monooxygenase (Photinus pyralis), sequence (P08659 whole entry, looked up): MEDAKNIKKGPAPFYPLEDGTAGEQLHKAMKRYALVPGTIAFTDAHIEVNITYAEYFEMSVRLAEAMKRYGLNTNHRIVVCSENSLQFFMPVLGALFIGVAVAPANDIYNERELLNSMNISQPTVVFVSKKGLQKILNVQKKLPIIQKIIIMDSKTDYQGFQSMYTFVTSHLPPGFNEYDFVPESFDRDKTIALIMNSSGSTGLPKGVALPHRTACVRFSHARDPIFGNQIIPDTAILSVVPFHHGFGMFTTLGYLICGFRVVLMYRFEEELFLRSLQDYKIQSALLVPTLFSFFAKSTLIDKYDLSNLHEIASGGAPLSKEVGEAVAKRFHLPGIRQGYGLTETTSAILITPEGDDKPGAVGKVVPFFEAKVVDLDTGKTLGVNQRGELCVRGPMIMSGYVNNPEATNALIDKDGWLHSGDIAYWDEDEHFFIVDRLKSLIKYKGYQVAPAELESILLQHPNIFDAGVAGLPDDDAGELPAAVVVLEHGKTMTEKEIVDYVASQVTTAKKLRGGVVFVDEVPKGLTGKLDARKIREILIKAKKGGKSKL
smiles,measurement,setting,value
Cc1cccc(C)c1NC1=NCCCS1,Potency,[1],inactive
same,Potency,[2],inactive
same,Potency,[3],inactive
same,Potency,[4],inactive
same,Potency,[5],inactive
same,outcome,[6],inactive
CC[C@@H](CO)NC(=O)[C@@H]1C=C2c3cccc4c3c(cn4C)C[C@H]2N(C)C1,Potency,[1],inactive
same,Potency,[2],inactive
same,Potency,[3],inactive
same,Potency,[4],inactive
same,Potency,[5],inactive
CCN(CC)CCOC(=O)C(O)(c1ccccc1)c1ccccc1,Potency,[1],15.8 µM (active)
same,Potency,[2],inactive
same,Potency,[3],inactive
same,Potency,[5],inactive
COc1ccc(C(CN(C)C)C2(O)CCCCC2)cc1 (stereo not given),Potency,[1],inactive
same,Potency,[2],inactive
same,Potency,[3],inactive
same,Potency,[4],inactive
same,outcome,[6],inactive
O=C(O)c1ccc2[nH]cc(CCCCN3CC=C(c4ccccc4)CC3)c2c1,Potency,[1],inactive
same,Potency,[2],inactive
same,Potency,[4],inactive
NCCc1cc(O)c(O)cc1O,Potency,[1],inactive
same,Potency,[3],inactive
same,Potency,[4],inactive
same,Potency,[5],inactive
CNCC[C@H](Oc1cccc2ccccc12)c1cccs1,Potency,[4],20.3 µM (active)
CCC(COC(=O)c1cc(OC)c(OC)c(OC)c1)(c1ccccc1)N(C)C (stereo not given),Potency,[2],inactive
same,Potency,[3],inactive
same,Potency,[4],inactive
same,Potency,[5],inactive
CC(O)(CS(=O)(=O)c1ccc(F)cc1)C(=O)Nc1ccc(C#N)c(C(F)(F)F)c1 (stereo not given),outcome,[6],inactive
C[C@@H]1O[C@@H](O[C@H]2C[C@@H](O)[C@]3(CO)[C@H]4[C@H](O)C[C@]5(C)[C@@H](C6=CC(=O)OC6)CC[C@]5(O)[C@@H]4CC[C@]3(O)C2)[C@H](O)[C@H](O)[C@H]1O,Potency,[1],inactive
same,outcome,[6],inactive
Cc1c(OCC(F)(F)F)ccnc1CS(=O)c1nc2ccccc2[nH]1 (stereo not given),Potency,[4],inactive
CC(=O)[C@H]1CC[C@H]2[C@@H]3CC[C@H]4C[C@H](O)CC[C@]4(C)[C@H]3C(=O)C[C@]12C,Potency,[2],inactive
same,Potency,[5],inactive
same,outcome,[6],inactive
CN1CCc2cccc3c2[C@H]1Cc1ccc(O)c(O)c1-3,Potency,[3],32.2 µM (active)
COC[C@H]1OC(=O)c2coc3c2[C@@]1(C)C1=C(C3=O)C2CCC(=O)[C@@]2(C)C[C@H]1OC(C)=O (stereo not given in full),outcome,[6],inactive
CCCN1CCC[C@@H]2Cc3nc(N)ncc3C[C@H]21,Potency,[1],inactive
same,outcome,[6],inactive
c1ccc2c(c1)OCC(C1=NCCN1)O2 (stereo not given),Potency,[1],inactive
same,Potency,[2],inactive
same,outcome,[6],inactive
CC(C)=CCOc1c2occc2cc2ccc(=O)oc12,Potency,[2],inactive
same,outcome,[6],inactive
CCCN1CCC[C@@H]2Cc3[nH]ncc3C[C@H]21,Potency,[2],inactive
same,Potency,[3],inactive
same,Potency,[4],inactive
same,outcome,[6],inactive
Cc1cccc(C)c1NC(=O)CN1CCCC1=O,Potency,[2],inactive
same,outcome,[6],inactive
NC(=Nc1ccccc1)Nc1ccccc1,Potency,[2],inactive
same,Potency,[5],inactive
O=c1[nH]c2ccccc2n1CCCN1CCC(n2c(=O)[nH]c3cc(Cl)ccc32)CC1,Potency,[2],inactive
same,Potency,[4],36.1 µM (active)
same,outcome,[6],inactive
CN1CCN(C2=Nc3cc(Cl)ccc3Nc3ccccc32)CC1,Potency,[2],inactive
O=c1[nH]cc(F)c(=O)[nH]1,Potency,[5],5.62 µM (active)
CO[C@]12CC[C@@]3(C[C@@H]1[C@](C)(O)C(C)(C)C)[C@@H]1Cc4ccc(O)c5c4[C@@]3(CCN1CC1CC1)[C@H]2O5,Potency,[2],inactive
O=C1NCN(c2ccccc2)C12CCN(CC1COc3ccccc3O1)CC2 (stereo not given),Potency,[1],6.31 µM (active) and 7.94 µM (active)
same,Potency,[2],inactive
same,Potency,[5],inactive
same,outcome,[6],inactive
CCCSc1ccc2nc(NC(=O)OC)[nH]c2c1,Potency,[4],inactive
same,Potency,[5],1.07 µM (active)
CNCCC(Oc1ccc(C(F)(F)F)cc1)c1ccccc1 (stereo not given),Potency,[4],inactive
CC(=O)Nc1nnc(S(N)(=O)=O)s1,Potency,[4],inactive
COc1cc([C@@H]2c3cc4c(cc3[C@H](O)[C@H]3COC(=O)[C@H]23)OCO4)cc(OC)c1OC,Potency,[4],0.0128 µM (active)
same,Potency,[5],0.0224 µM (active)
CC(=O)Oc1ccccc1C(=O)Nc1ncc([N+](=O)[O-])s1,Potency,[2],0.721 µM (active)
same,Potency,[4],inactive
Fc1ccc(C(OCCN2CCN(CCCc3ccccc3)CC2)c2ccc(F)cc2)cc1,Potency,[2],inactive
same,Potency,[3],32.2 µM (active)
same,Potency,[4],28.7 µM (active)
same,outcome,[6],inactive
Cc1ccc2c(n1)Oc1ccc(C(C)C(=O)OCC(=O)N(C)C)cc1C2 (stereo not given),Potency,[2],14.4 µM (active)
N[C@@H](Cc1ccc(N(CCCl)CCCl)cc1)C(=O)O,Potency,[2],inactive
same,Potency,[4],9.07 µM (active)
